In all, about 33,000 sequences were measured (“E-score (-0.5 to 0.5)”: median about -0.056, highest 2% from about 0.38 on). The entries come from a sample that favours the highest values as a whole.
Molecular target: Stb4 (UniProt P50104)
Test: PBM E-score (8-mer binding enrichment) (E-score (-0.5 to 0.5)); higher = stronger / more preferred TF binding
Conditions: protein concentration: 200 nM; construct: GST-DNA-binding domain
Outline: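 Bound GST-tagged yeast transcription factors, applied at about 100-200 nM to double-stranded universal all-10-mer Agilent arrays, were detected with fluorescent anti-GST. Scans were normalised with masliner. A modified Wilcoxon-Mann-Whitney statistic, the E-score, was assigned to each ungapped eight-base word pooled with its reverse complement by the Universal PBM Analysis Suite.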

UniProt P50104, sequence (P50104 whole entry): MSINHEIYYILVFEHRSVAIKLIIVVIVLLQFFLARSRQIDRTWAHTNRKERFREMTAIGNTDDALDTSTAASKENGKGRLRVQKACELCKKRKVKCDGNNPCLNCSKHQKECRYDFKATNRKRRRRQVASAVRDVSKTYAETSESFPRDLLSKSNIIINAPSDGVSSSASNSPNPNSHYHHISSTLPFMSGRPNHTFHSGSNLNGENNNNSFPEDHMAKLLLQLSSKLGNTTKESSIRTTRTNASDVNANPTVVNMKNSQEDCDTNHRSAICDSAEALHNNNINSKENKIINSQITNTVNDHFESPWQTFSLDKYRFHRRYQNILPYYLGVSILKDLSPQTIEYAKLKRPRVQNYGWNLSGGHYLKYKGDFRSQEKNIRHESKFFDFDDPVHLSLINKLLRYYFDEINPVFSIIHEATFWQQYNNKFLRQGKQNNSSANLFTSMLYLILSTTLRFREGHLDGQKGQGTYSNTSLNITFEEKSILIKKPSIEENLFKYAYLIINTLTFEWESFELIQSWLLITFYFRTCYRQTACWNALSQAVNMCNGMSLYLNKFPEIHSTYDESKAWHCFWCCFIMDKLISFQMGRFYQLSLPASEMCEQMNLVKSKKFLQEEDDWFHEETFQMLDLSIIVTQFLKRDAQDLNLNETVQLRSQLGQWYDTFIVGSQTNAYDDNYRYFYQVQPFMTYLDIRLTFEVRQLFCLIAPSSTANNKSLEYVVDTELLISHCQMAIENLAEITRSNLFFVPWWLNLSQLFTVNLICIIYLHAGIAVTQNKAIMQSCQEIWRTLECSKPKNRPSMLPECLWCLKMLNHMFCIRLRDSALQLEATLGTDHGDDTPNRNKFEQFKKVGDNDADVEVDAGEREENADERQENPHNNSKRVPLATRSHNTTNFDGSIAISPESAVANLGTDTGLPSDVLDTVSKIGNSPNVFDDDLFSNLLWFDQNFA

Sequence | PBM E-score
AAGGATAG | 0.00922
ACTCTCCT | -0.272
CACAGATG | -0.0862
CGAGCGCG | 0.235
CTGGTGGC | -0.167
CTACGAGC | -0.133
ATTCATCC | 0.202
AGGCTCTA | -0.08
CGCTATAC | 0.0197
CAGAATAA | -0.0851
GGTTTTTA | -0.0968
AGCTCGGC | 0.412
CGTCTGCA | -0.122
AAATCGGA | 0.399
GGATCCTA | 0.122
CGGAAGCA | 0.435
CAGGCACA | -0.178
CGGATATC | 0.426
ATTTCGGG | 0.39
CCATGCGG | -0.0615
ACTCCGGA | 0.411
ACTCCCGG | 0.372
CACTTCCG | 0.397
AGGATGTC | -0.0723
ATCTTCCC | 0.226
ATAATCAT | -0.0964

Sequence | PBM E-score
CGACTCGC | -0.0581
TCGGAAAA | 0.451
ACCCATAG | -0.221
CGCTCGGA | 0.463
ACTTTGGC | 0.123
ACCGGAAG | 0.388
GTTTCCCA | -0.0576
CACTGTGA | -0.018
AGTCTAAC | -0.163
CTATTCAG | -0.288
ACCATATA | -0.114
AGTTCGTA | 0.0255
AGTGCCGG | 0.301
CATCAGGC | -0.149
AGAGATTC | -0.00647
AACGTTCG | 0.113
ATTCGGCA | 0.438
ATCGGCGA | 0.226
GCCCGGAC | 0.229
GCTGGGAC | -0.117
ATCCCGGC | 0.323
CGTGGGGC | -0.121
ATCGGGAC | 0.284
GGTCGGAA | 0.439
AGTTAGGA | -0.167
CTCTCGGC | 0.397

Sequence | PBM E-score
ACGAACTA | -0.194
GCCGAAAA | 0.438
AAGCTGAT | 0.104
TGTCCGAA | 0.35
CTCGTAGA | -0.246
ATCTGACC | 0.104
ATACGGGA | 0.237
CGGTCCAG | -0.0508
CGGGTTTA | 0.389
AGTTCCCG | 0.396
CTTCTTGC | -0.0322
CCGGGAAA | 0.33
CGTTCGGA | 0.465
TTCGAGAA | -0.207
ACCCGGAT | 0.374
AGCCGAAA | 0.425
ATCCTGCG | -0.117
GTGCGTCA | -0.101
CCGGGCCA | 0.18
CTCGGGTC | 0.434
ACTCGGTG | 0.124
CGCCTTTC | -0.0815
CGAAATGC | 0.124
CAGAACGC | -0.126
CGCATCCA | -0.126
ATGGCAGC | -0.171

Sequence | PBM E-score
ACTCTGAC | -0.0524
AGCTCGCC | -0.0787
GAGCATCA | -0.181
AATTCGGG | 0.39
GTTCTCGA | -0.166
ACTACCCA | -0.261
AACGGCTA | 0.16
GTACTGTA | -0.171
ACTCTCGG | 0.416
ATCTCCGA | 0.396
CTAACCGA | 0.401
AAATTCCC | 0.167
TGAGCTAA | -0.15
CACGAGAA | -0.167
AAATCGGG | 0.317
GAGTCCCC | -0.0682
CCTTCAAG | -0.097
CGGAACTA | 0.449
ACTTGACA | -0.05
AGATGAGA | -0.103
AGCCGACG | 0.353
CGAGATAG | 0.00411
GGGAAACA | 0.175
AGGCTGGG | -0.236
TCCGTTAA | 0.259
ATCGGAAA | 0.424

Sequence | PBM E-score
GCCAAAGC | -0.121
CGTTGGAG | -0.232
AACCCGCA | 0.156
AGCCCGAC | 0.0817
GCCGGGAC | 0.28
GTTTAGAA | -0.0425
CCGAAGAC | 0.374
CAGATCCG | 0.416
CCGGTTAA | 0.334
ATCTTCCA | -0.137
AATTTCCG | 0.425
GAGCCCCC | -0.168
AGTATCCC | -0.0361
TATTCGCA | -0.147
ACAGATCG | -0.0736
AGATCAGC | 0.0618
CCCCGGAA | 0.27
CTCCGGTA | 0.254
CTCGAATC | -0.207
CGATGGTC | -0.158
TGGCTAAA | 0.0298
ATGGGCGC | -0.158
GGGGAATA | -0.0405
CCGACCCC | 0.214
ACTGACCT | -0.2
CTTGCAGC | -0.153

Sequence | PBM E-score
GAGTCGGC | 0.223
AGCGGAAG | 0.335
ACTCCGAT | 0.242
TTCCCGAA | 0.46
CTCTGCCC | -0.215
CTCTCGAC | -0.293
AACCTCGA | -0.0623
CTTCGGTC | 0.234
GACCCAAC | -0.116
CGGAGGAG | 0.209
CCGGGGAC | 0.157
CCATAAGG | -0.314
AAAGGAGT | 0.0609
GAATCTTA | -0.0785
TCACCCAA | -0.112
AACCTCGG | 0.452
TAGTCGGA | 0.405
CGGTCCGA | 0.449
ATCGGCGG | 0.327
GATACCGA | 0.291
CCCGAACG | 0.378
ATCCGACC | 0.425
GAGCAGGC | -0.135
AACAATGT | -0.0925
CCATTGAC | -0.243
GTTCCGTA | 0.314

Sequence | PBM E-score
ACTCGGCT | 0.414
CGGAGACG | 0.235
CCACGGAA | 0.354
AGAATTGA | -0.194
CGGAAAGC | 0.386
CAGCGCGG | 0.148
GGACGGAA | 0.328
CGCCCGAG | 0.328
AGGAACAG | -0.243
ATTGGTAA | -0.137
TGACGAAA | -0.207
AGTCTTCG | -0.008
ATCCGACG | 0.452
AACAGTAG | -0.0759
CTGGGATC | -0.0424
AGTTCCTA | 0.00074
CAACATCC | 0.213
AGTCCGAC | 0.11
GTCGGCAC | 0.361
GCGGCAAA | 0.182
ATCCCAAA | 0.0397
AACCGACG | 0.304
AAACTCGT | -0.228
CTCGGTTA | 0.44
CAGTGTGG | -0.271
ACCCGGGC | 0.326

Sequence | PBM E-score
AGCGGATG | 0.275
AGGTTCGG | 0.403
GGGAACAA | 0.225
ATCCCGAC | 0.387
ATCTACCA | -0.135
GGGAAGCA | 0.0636
CGGTGGTA | 0.0785
ATGCTCGC | -0.239
ACCTCGTA | 0.0536
GCCTCGGA | 0.444
TAAGTTGA | -0.103
TACGGATA | 0.385
CCTGGCAC | -0.00805
ATCACGAC | -0.123
ATTTCGGA | 0.454
CCAGGTCG | -0.247
GCGGATCA | 0.196
CATCGGGC | 0.181
AAAGTGAC | -0.123
ATGATCCA | -0.032

Reference: the supplement of paper PMC3334620
